From the supplement of paper PMC10369915

B1: PD-1 ITIM pTyr223 peptide variant V218M (peptide)
chain: MFSVDYGELDF
B2: PD-1 ITIM pTyr223 peptide variant D227L (peptide)
chain: VFSVDYGELLF
B3: PD-1 ITIM pTyr223 peptide variant E225L (peptide)
chain: VFSVDYGLLDF
B4: PD-1 ITIM pTyr223 peptide variant V221P (peptide)
chain: VFSPDYGELDF
B5: PD-1 ITIM pTyr223 peptide variant F228L (peptide)
chain: VFSVDYGELDL
B6: PD-1 ITIM pTyr223 peptide variant G224P (peptide)
chain: VFSVDYPELDF
B7: PD-1 ITIM pTyr223 peptide variant S220F (peptide)
chain: VFFVDYGELDF
B8: PD-1 ITIM pTyr223 peptide variant V218I (peptide)
chain: IFSVDYGELDF
B9: PD-1 ITIM pTyr223 peptide variant F228V (peptide)
chain: VFSVDYGELDV
B10: PD-1 ITIM pTyr223 peptide variant V218F (peptide)
chain: FFSVDYGELDF
B11: PD-1 ITIM pTyr223 peptide variant D227P (peptide)
chain: VFSVDYGELPF
B12: PD-1 ITIM pTyr223 peptide variant V221L (peptide)
chain: VFSLDYGELDF
B13: PD-1 ITIM pTyr223 peptide variant G224M (peptide)
chain: VFSVDYMELDF
B14: PD-1 ITIM pTyr223 peptide variant F228P (peptide)
chain: VFSVDYGELDP
B15: PD-1 ITIM pTyr223 peptide variant D227F (peptide)
chain: VFSVDYGELFF
B16: PD-1 ITIM pTyr223 peptide variant V218P (peptide)
chain: PFSVDYGELDF
B17: PD-1 ITIM pTyr223 peptide variant S220M (peptide)
chain: VFMVDYGELDF
B18: PD-1 ITIM pTyr223 peptide variant F219V (peptide)
chain: VVSVDYGELDF
B19: PD-1 ITIM pTyr223 peptide variant D222F (peptide)
chain: VFSVFYGELDF
B20: PD-1 ITIM pTyr223 peptide variant G224L (peptide)
chain: VFSVDYLELDF
B21: PD-1 ITIM pTyr223 peptide variant E225M (peptide)
chain: VFSVDYGMLDF
B22: PD-1 ITIM pTyr223 peptide variant D222V (peptide)
chain: VFSVVYGELDF
B23: PD-1 ITIM pTyr223 peptide variant F228I (peptide)
chain: VFSVDYGELDI
B24: PD-1 ITIM pTyr223 peptide variant V221F (peptide)
chain: VFSFDYGELDF
B25: PD-1 ITIM pTyr223 peptide variant F219P (peptide)
chain: VPSVDYGELDF
B26: PD-1 ITIM pTyr223 peptide variant F228W (peptide)
chain: VFSVDYGELDW
B27: PD-1 ITIM pTyr223 peptide variant S220V (peptide)
chain: VFVVDYGELDF
B28: PD-1 ITIM pTyr223 peptide variant D222I (peptide)
chain: VFSVIYGELDF
B29: PD-1 ITIM pTyr223 peptide variant L226I (peptide)
chain: VFSVDYGEIDF
B30: PD-1 ITIM pTyr223 peptide variant V221I (peptide)
chain: VFSIDYGELDF
B31: PD-1 ITIM pTyr223 peptide variant V221M (peptide)
chain: VFSMDYGELDF
B32: PD-1 ITIM pTyr223 peptide variant D227W (peptide)
chain: VFSVDYGELWF
B33: PD-1 ITIM pTyr223 peptide variant D227M (peptide)
chain: VFSVDYGELMF
B34: PD-1 ITIM pTyr223 peptide variant D222M (peptide)
chain: VFSVMYGELDF
B35: PD-1 ITIM pTyr223 peptide variant E225F (peptide)
chain: VFSVDYGFLDF
B36: PD-1 ITIM pTyr223 peptide variant E225I (peptide)
chain: VFSVDYGILDF
B37: PD-1 ITIM pTyr223 peptide variant L226P (peptide)
chain: VFSVDYGEPDF
B38: PD-1 ITIM pTyr223 peptide variant D227V (peptide)
chain: VFSVDYGELVF
B39: PD-1 ITIM pTyr223 peptide variant G224W (peptide)
chain: VFSVDYWELDF
B40: PD-1 ITIM pTyr223 peptide variant D222P (peptide)
chain: VFSVPYGELDF

Biological target: SHP2 N-SH2 domain T42A
Assay: log2 enrichment relative to wild-type ITIM peptide; higher = stronger binding

Binder	log2 enrichment
B1	0.0157
B2	-0.728
B3	-0.496
B4	-1.23
B5	-1.19
B6	1.75
B7	-0.202
B8	-0.151
B9	-1.42
B10	-0.37
B11	-1.19
B12	-0.962
B13	-0.224
B14	-1.6
B15	-0.714
B16	0.0339
B17	-0.0956
B18	-0.0583
B19	-0.334
B20	-0.0968

Binder	log2 enrichment
B21	-0.596
B22	0.135
B23	-1.45
B24	-1.03
B25	0.209
B26	0.678
B27	-0.0553
B28	-0.259
B29	-0.691
B30	-0.464
B31	-0.943
B32	-0.71
B33	-0.781
B34	0.307
B35	-0.82
B36	-0.312
B37	-0.564
B38	-0.565
B39	-0.623
B40	1.61
